# Source: PubChem BioAssay (National Center for Advancing Translational Sciences (NCATS))
# The list is not random: actives were taken first. Their share in the collection is about 1.4%.
# GLS inhibitor = inhibitors of human glutaminase (GLS) | GLS enzymatic activity, qHTS titration | Potency, µM (doses to about 45.5 µM), for inactives: at the highest dose activity change, negative = inhibition, usual class: inhibitors | O94925 | hit rate 0.21% among 410,000; also: potency is read from the fitted curve at half-maximal effect; % is scaled to controls: 0 for no effect and ±100 for the full control effect
# Target sequence (O94925 whole entry, looked up): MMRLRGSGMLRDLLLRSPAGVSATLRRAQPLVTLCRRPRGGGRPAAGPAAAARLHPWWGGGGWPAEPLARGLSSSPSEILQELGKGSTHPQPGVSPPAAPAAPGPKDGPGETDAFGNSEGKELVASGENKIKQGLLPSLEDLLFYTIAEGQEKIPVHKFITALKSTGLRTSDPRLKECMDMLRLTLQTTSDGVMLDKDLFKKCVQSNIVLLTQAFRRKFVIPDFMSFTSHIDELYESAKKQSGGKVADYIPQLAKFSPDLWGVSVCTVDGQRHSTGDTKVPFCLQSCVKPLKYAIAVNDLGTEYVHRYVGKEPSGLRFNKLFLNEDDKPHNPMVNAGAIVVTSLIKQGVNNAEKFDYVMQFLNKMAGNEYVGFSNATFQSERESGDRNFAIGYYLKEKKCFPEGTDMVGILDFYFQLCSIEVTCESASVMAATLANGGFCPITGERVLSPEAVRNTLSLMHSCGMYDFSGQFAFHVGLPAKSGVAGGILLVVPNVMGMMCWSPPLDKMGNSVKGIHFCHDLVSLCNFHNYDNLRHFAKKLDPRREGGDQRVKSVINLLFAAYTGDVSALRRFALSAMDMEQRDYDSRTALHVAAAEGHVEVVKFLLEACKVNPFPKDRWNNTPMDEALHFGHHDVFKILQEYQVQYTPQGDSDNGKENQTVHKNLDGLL
#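 Human kidney-isoform GLS in 45 mM KH2PO4 pH 8.2, 0.02% Tween-20, with compound, started with 1mM L-Glutamine (added stock). Glutamate oxidase/HRP/Amplex red coupled fluorescence read at start and after 30 min at RT.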
# BRCA1 expr act = BRCA1 expression activation; MCF7-BRCA1-FFLuc reporter, luminescence, 48 h; response scale: scaled: vehicle 0%, 10 µM genistein 100%; Potency, µM (doses to about 46.1 µM), for the others: top-dose activation, usual class: activators; hit rate 1.1% among 380,000; AID 624202; also: potency is read from the fitted curve at half-maximal effect; nearly all actives have a fitted effect of over 80% in size
#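 MCF7-BRCA1-FFLuc cells, 2000/well in phenol-red-free MEM, attached 2 h then treated 48 h at 37 C. Luciferase luminescence read 15 min after reagent; normalized to genistein maximum activation (10microM) and DMSO, concentration-response fitted.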
# TCR activator = activators of T cell receptors; primary human leukocytes, anti-CD3, IL-2 HTRF, 48 h; Potency, µM (series often up to 9.22 µM), for inactives: at the highest dose activation of IL-2 secretion, most hits filed as activators; 330,000 tested, under 10 active; AID 504894; also: % of control where 0% means no effect
#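 IL-2 release read by HTRF sandwich (Eu cryptate donor, d2 acceptor, 665 nm emission) after 48 hr exposure of primary human leukocytes to compound together with anti-CD3 beads in the absence of co-stimulatory signals.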
# p53 reactivation = restores transcriptional activity of mutant p53 | hit rate 0.063% among 320,000 | H1299 p53-A138V BP100-luciferase reporter, luminescence, 24 h | Potency, µM (titrated, usually from 92.2 µM), inactives show at the highest dose activity change, positive = activation, usual class: activators | AID 504706; also: potency is read from the fitted curve at half-maximal effect; % of control where 0% means no effect; nearly all actives have a fitted effect of over 45% in size
#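 p53-null H1299 cells stably carrying temperature-sensitive p53-A138V and a BP100-luciferase reporter were pinned with compounds (4-point, 1:5 series) and held 24 hrs at 37 deg C. Luminescence was read 10 min after detection reagent.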
# TSHR antagonist = human thyrotropin receptor antagonism. hit rate 0.2% among 330,000. activity change, negative = inhibition, % at 11.5 µM. AID 504810. P16473. TSHR-expressing cells, TSH-stimulated cAMP HTRF, 2 h; hits give low values;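 active = activity change below a set negative limit, meaning inhibition stronger than a set level, cut at about -70% in these data; inconclusive = activity change between two set negative limits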; also: % is scaled to controls: 0 for no effect and ±100 for the full control effect
#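 Read-out is FRET at 665 nm (cryptate excitation 337 nm) from a cryptate-tagged anti-cAMP antibody, competed by cell cAMP against cAMP-d2. Compounds are tested on freshly harvested TSHR cells challenged with 4nM TSH (EC80) for 2 hours at 37 deg C.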
# N370S GC mod = N370S glucocerebrosidase modulation, Gaucher chaperone candidate. N370S GC spleen homogenate, 4MU-glucoside fluorescence. hit rate 0.092% among 330,000. Potency, µM (doses to about 59.4 µM), without a hit: at the top dose activity change, negative = inhibition, hits mostly inhibitors. P04062;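 also: potency is read from the fitted curve at half-maximal effect; 0% = full enzyme activity and -100% = no enzyme basal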
# An asterisk follows results filed as active; ? = inconclusive; . = no result shown; [ ] = dose if it differs, or a comment. Unless noted, calls follow the shape of the dose curve; as a rule, active = well fitted curve in the direction sought with a large enough effect; inconclusive = small, poorly fitted or top-dose-only effect, or another doubt; inactive = no such curve, though single readings can be large; an effect the other way counts as inactive or inconclusive.
SMILES,GLS inhibitor,BRCA1 expr act,TCR activator,p53 reactivation,TSHR antagonist,N370S GC mod
COc1cccc(NC(=O)c2sc3nc4n(c(=O)c3c2C)CCC4)c1,-18%,10µM*,-5%,27%,12,4%
COCc1nc2ccccc2n1Cc1ccc(C(C)(C)C)cc1,1%,.,.,.,.,.
Clc1cccc(-c2ccc(-c3nc4ccccn4c3NCc3ccccc3)cc2)c1,14%,0%,-4%,?,?,.
O=C(Nc1ccc(F)cc1F)c1ccc2ncsc2c1,-1%,5µM*,3%,?,-5,-10%
Clc1ccc(C2=NNC(=NCC3CCCO3)SC2)cc1 (stereo not drawn),1%,2.5µM*,10%[46.1 µM],?,8,6%
O=c1cc(-c2ccccc2)nc2cc(-c3ccc(Br)cc3)[nH]n12,5%,19%,2%,4%,-9,-18%
Cc1ccccc1NC(=O)c1sc2nc(-c3ccncc3)ccc2c1N,-11%,0%,.,.,.,.
C/C(=N/NC(=O)c1cccc(N2CCCC2=O)c1)c1ccncc1,1%,8.9µM*,-2%,15%,-15,-11%
C/C=C1\COC(C(=O)NCc2cccc(OC)c2OC)(C(F)(F)F)C=C1C=C(C)C (stereo not drawn),.,.,.,.,.,-2%
c1cc(CSc2nnc(-c3ccc4c(c3)OCO4)o2)ccn1,3%,3.2µM*,13%,?,-2,8%
COc1ccc(Nc2cc(C(=O)NCCCN3CCN(c4ccc(OC)cc4)CC3)c3ccccc3n2)cc1,33%,.,.,.,.,.
CCc1ccc(N2CC(C(=O)OCc3nc4ccsc4c(=O)[nH]3)CC2=O)cc1 (stereo not drawn),18µM*,-2%,-14%,-2%,2,.
O=[N+]([O-])c1cnc(Sc2ccncn2)c([N+](=O)[O-])c1,35%,-24%,.,.,.,.
Cc1ccccc1C(=O)Nc1cccc(-c2nnc(SCC(=O)NCc3ccco3)n2C)c1,.,10%,.,.,.,.
O=C(Cn1c(=O)oc2cc(S(=O)(=O)NCc3ccccc3)ccc21)N(CCO)Cc1ccccc1,2%,.,.,.,.,.
O=C1S/C(=C\C=C\c2ccco2)C(=O)N1c1ccccc1,-14%,3.5µM*,-1%[46.1 µM],?,-14,-14%
CC(=O)Nc1ccc(C(=O)COC(=O)c2cccs2)c(F)c1,1%,14µM*,-2%,?,.,.
COC(=O)Nc1ccc2c(c1)ncn2C1CCCCC1,.,0%[1.84 µM],-1%,?,2,0%
Cc1ccc(NC(=O)c2cc3c([nH]c2=O)CC(c2ccccc2)CC3=O)cc1 (stereo not drawn),.,0%,.,.,.,.
Cc1ccc(C)c(NC(=O)CSc2c3c(nc4ccc(Cl)cc24)CCCC3)c1,-6%,.,.,.,.,.
C(=Nc1ccc(/C=C/c2ccnc3ccccc23)cc1)c1ccco1,.,10%,.,.,.,.
c1coc(-c2nc(-c3ccco3)c(-c3ccco3)nc2-c2ccco2)c1,13µM*,-37%,-5%,-25%,6,-16%
COc1c(C(=O)NNC(=O)c2ccccc2Cl)csc1Br,11%,10µM*,-10%,13%,2,2%
CCCCN(Cc1ccccc1)c1ncnc2nc[nH]c12,-2%,13µM*,-1%[46.1 µM],?,-70*,-9%
O=C(COc1ccc(F)cc1)Nc1nc2c(s1)CCCC2,4%,13µM*,-3%,12%,-6,14%
SMILES,GLS inhibitor,BRCA1 expr act,TCR activator,p53 reactivation,TSHR antagonist,N370S GC mod
CC(=O)c1ccc(NC(=O)c2cccc(S(=O)(=O)N3CCN(C)CC3)c2)cc1,-4%,11µM*,1%,?,-4,-15%
COc1ccc2c(c1)C=C/C2=C/c1ccc(N(C)C)cc1,.,80%,.,.,.,.
Cc1ccc(CNC(=O)Nc2cccc(C)c2)cc1,2%,8.9µM*,-2%,3%,3,-1%
COC(=O)Cn1c(C)nc2c(sc3nc(C)cc(C)c32)c1=O,-3%,6.3µM*,0%,9%,-14,-1%
O=c1c(O)c(-c2cc(O)c(O)c(O)c2)oc2cc(O)cc(O)c12,4µM*,-10%,2%,-4%,-14,?
CCCC(=O)c1cc2ccccc2oc1=O,7%,-2%,-4%,25%,-3,-3%
Oc1c(Br)cc(/C=N/n2c(-c3ccccc3)n[nH]c2=S)cc1Br,-48%,-20%,-6%,-19%,-24,0%
Clc1ccc(-c2noc(CN3CCOCC3)n2)cc1,-14%,7.9µM*,-1%,13%,-7,-1%
Cc1ccc(SCC(=O)Nc2ccccc2C(=O)O)cc1,-2%,4.5µM*,0%,?,-5,-2%
Nc1c(C(=O)N2CCCCC2)sc2nc3c(cc12)CCCC3,-4%,5.6µM*,-4%,?,-15,0%
Clc1ccc2c(Cl)cc[n+](CCC3CCCCC3)c2c1,.,0%,.,.,.,.
CC1(C)CC(=O)c2c(O)cc(OCc3ccc(Br)cc3)cc2O1,0%,3.5µM*,-3%,?,0,11%
O=C(CSc1nc2ccccc2s1)CSc1nc2ccccc2s1,8%,-2%,-3%,9%,2,14%
CCOC(=O)c1sc2nc3c(SCCC#N)cc(C(=O)c4cc(F)ccc4O)cn3c(=O)c2c1C,23%,-37%,4%[46.1 µM],-4%,-5,-6%
O=C(COC(=O)C1CC1)Nc1ccc(N=Nc2ccccc2)cc1,-1%,2.5µM*,2%[46.1 µM],?,-8,16%
Cn1c(SCc2ccc(F)cc2)nnc1-c1ccccn1,-3%,4.5µM*,0%,?,-6,9%
CCC(=O)Nc1ccc(NC(=O)c2ccccn2)cn1,4%,?,4%,0%,3,2%
Cc1cccc(C(=O)NC2CCCCCCC2)c1,0%,?,-1%,?,-6,-2%
